# Prx2 Sm inh: Schistosoma Mansoni Peroxiredoxins (Prx2). 65,000 tested, 0.07% active. S. mansoni Prx2 activity coupled to TGR/GSH (TGR is thioredoxin glutathione reductase), NADPH fluorescence loss, qHTS. Schistosoma mansoni peroxiredoxin 2 (Prx2). Potency, µM
#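 Prx2 activity was followed as the loss of NADPH fluorescence (ex 365/em 450 nm), read every 30 sec for 8 min after H2O2 start. The enzyme mix (50 nM Prx2, 25 nM TGR, GSH, NADPH; pH 7.4 phosphate buffer) was incubated with compound for 15 min at room temperature first.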
# AmpC nodet inh: Promiscuous and Specific Inhibitors of AmpC Beta-Lactamase (assay without detergent); P00811; AmpC nitrocefin hydrolysis, absorbance 480 nm, no detergent; Potency, µM (titrated, usually from 28.7 µM), without a hit: at the top dose activity change, negative = inhibition; 71,000 tested, 1.8% active; further: % of control where 0% means no effect
# Target sequence (P00811 whole entry, looked up): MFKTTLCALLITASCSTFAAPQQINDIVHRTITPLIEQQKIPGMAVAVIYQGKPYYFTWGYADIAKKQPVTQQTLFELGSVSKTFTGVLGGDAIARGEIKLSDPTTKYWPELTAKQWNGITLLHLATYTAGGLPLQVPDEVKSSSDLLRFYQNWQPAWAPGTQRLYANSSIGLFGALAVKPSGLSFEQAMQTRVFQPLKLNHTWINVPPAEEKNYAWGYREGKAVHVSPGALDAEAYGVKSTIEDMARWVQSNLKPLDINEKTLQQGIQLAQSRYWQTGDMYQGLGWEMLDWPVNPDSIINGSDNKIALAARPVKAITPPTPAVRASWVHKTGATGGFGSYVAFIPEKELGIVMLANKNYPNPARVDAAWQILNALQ
#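 AmpC, 20 mM phosphate pH 7.0; 15 min cpd preinc, RT; start with nitrocefin (800 uM stock); A480 kinetic read, 20 s intervals, 4 min. No-enzyme wells = negative control.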
# AmpC inh det: Promiscuous and Specific Inhibitors of AmpC Beta-Lactamase (assay with detergent) | Potency, µM (titrated, usually from 28.7 µM), inactives show at the highest dose activity change, negative = inhibition | AID 584, 2007 | purified AmpC, nitrocefin hydrolysis with detergent | 71,000 tested, 0.09% active; active means well fitted curve in the direction sought with a large enough effect; inconclusive means small, poorly fitted or top-dose-only effect; further: on the % scale 0 is the no-effect control and ±100 the full control effect
#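 E. coli AmpC (5.3 nM) in 20 mM phosphate pH 7.0 with 0.01% Triton X-100, preincubated 15 min RT with compound; nitrocefin (2 uL of 800 uM stock) hydrolysis followed by 480 nm absorbance every 20 s over 4 min.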
# LT uptake inh: qHTS Assay for Anthrax Lethal Toxin Internalization; 70,000 tested, 0.67% active; Potency, µM (series often up to 40 µM), for the others: top-dose activity change, negative = inhibition, most hits filed as inhibitors; Cells, anthrax lethal toxin internalization, FRET ratio (460/530); further: on the % scale 0 is the no-effect control and ±100 the full control effect; nearly all actives have a fitted effect of over 50% in size
# * = called active by the depositor; ? = inconclusive; nt = no result shown; ! = not active in a repeat; [ ] = dose if it differs, or a comment. Only some compounds are listed: those with a hit (about 2.4% of all), similar ones and a draw of the others. Unless noted, the call rests on the fitted dose curve. Potency means the concentration at half of the fitted maximal effect.
SMILES,Prx2 Sm inh,AmpC nodet inh,AmpC inh det,LT uptake inh
CCc1cccc(NC2c3ccccc3C(=O)N2c2cccnc2)c1 (configuration not stated),>57,4µM*[single pt active],9%,-3%
CCCN(CCC)CCCNC(=O)c1cc2c(=O)n(C)c3ccccc3c2n1C,>57,18%,17%,3.2µM*
C[N+]1(C)CCc2cc3c(cc2[C@@H]1[C@@H]1OC(=O)c2c1ccc1c2OCO1)OCO3,>57,7%,-2%,7%
CCOC(=O)C1CCCN(c2c(N3CCN(c4ccccn4)CC3)c(=O)c2=O)C1 (configuration not stated),>57,4µM*[single pt active],11%,1%
CN1[C@@H]2CC[C@H]1CC(O[C@@H](c1ccccc1)c1ccc(Cl)cc1)C2 (some centres not stated),>57,99%,5%,10µM*
C=CCN1CC[C@]23c4c5ccc(O)c4O[C@@H]2/C(=N/NC(=O)c2ccccc2)CC[C@@]3(O)[C@H]1C5,>57,0%,-3%,?
Cc1ccc(-n2nnc3ccccc3c2=O)cc1C,nt,18%,-3%,13µM*
CO[C@@H](C)[C@](O)(C(=O)OC1=CCN2CC[C@H](O)[C@H]12)C(C)C,>57,-3%,-3%,-16%
N#C/C(=C\c1ccc(O)c(O)c1)C(N)=S,?,-20%,-1%,25µM*!
Cn1nc(-c2ccc(Cl)cc2)c2cc(C(=O)NCC3CCCO3)sc21 (configuration not stated),>57,150%,8%,?
Cc1ccc(S(=O)(=O)OC2CCN(C)CC2)cc1,>57,-4%[5.75 µM],-4%[5.75 µM],-6%[8 µM]
ClC1=C(Cl)C2(Cl)C3C(Cl)C(Cl)CC3C1(Cl)C2(Cl)Cl (configuration not stated),nt,-18%,13%,?
COc1cccc(C(=O)Nc2ccc(C)cc2)c1,>57,-15%,2%,-17%
Nc1ccc2cc3ccccc3cc2c1,nt,2.5µM*,12%,?
COc1ccccc1NC(=O)C1=C(C)Nc2ncnn2C1c1cccs1 (configuration not stated),>57,10%,-2%,?
COC(=O)c1ccc(-c2nc(-c3ccc(Br)o3)no2)cc1,>57,4µM*[single pt active],14%,-11%
CC(C)=C[C@H]1[C@@H](COC(=O)c2ccccc2Cl)C1(C)C,>57,1%[5.75 µM],-2%[5.75 µM],-12%[8 µM]
CC(C)CC(NS(=O)(=O)c1ccc2c(c1)oc(=O)n2C)C(=O)NC1CCCc2ccccc21 (configuration not stated),>57,4µM*[single pt active],12%,-2%
CCOCCCNC(=O)Cn1ncc2c(=O)oc3ccccc3c21,>57,4µM*[single pt active],8%,-14%
NC(=O)SCC(=O)Nc1ccc(Cl)c(Cl)c1,nt,5µM*,8%,-11%
CC[C@@H]1CN2CCc3cc(OC)c(OC)cc3[C@H]2C[C@@H]1C[C@H]1NCCc2cc(OC)c(OC)cc21,>57,nt,nt,0.02µM*
COCc1cc(C)nc(N2CCN(c3ccccc3)CC2)c1C#N,>57,10%,17%,10µM*
C[C@@]12CC(=O)[C@@H]3[C@@H](CCC4=CC(=O)CC[C@]43C)[C@@H]1CC=C2CC(=O)O,>57,-2%[5.75 µM],-5%[5.75 µM],-4%[8 µM]
CCOC(=O)c1cc2c(=O)n(C)c3ccccc3c2s1,>57,-2%,12%,2%
N#CC1=C(N)SC(N)=C(C#N)C1c1cccc(Oc2ccccc2)c1,nt,7.9µM*,4%,?
CN1CCN(c2ccncc2S(=O)(=O)N2CCN(C)CC2)CC1,>57,-7%[5.75 µM],-3%[5.75 µM],-10%[8 µM]
CC(C)NC(=O)N1CCC2(CC1)CCN(C(=O)c1cc(C(F)(F)F)cc(C(F)(F)F)c1)CC2,>57,107%,0%,?
Nc1ncnc2c1c(-c1ccc(Oc3ccccc3)cc1)cn2C1CCCC1,>57,28%,1%,16µM*
COCCCNC(=O)Cn1ncc2c(=O)oc3ccccc3c21,>57,-2%,-2%,11%

# Screens (PubChem BioAssay)
